# Compound activity (PubChem BioAssay)
# Compounds with a hit are over-represented: about 4.5% of the library has one in this group of screens.
# aSyn UTR inh: MLPCN primary screen, SNCA 5' untranslated region; 300,000 tested, 0.82% active; alpha-synuclein 5'UTR reporter, inhibitor activity; inhibition, % (tested at 7.5 µM); in the data active = inhibition above about 60%;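 note: H4 neuroglioblastoma cells stably carrying SNCA 5'UTR luciferase fusion; 0% = DMSO wells and 100% = positive control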
# Mdm2-MdmX inh: human Mdm2/MdmX binding inhibition; 330,000 tested, 3% active; inhibition, % at 8 µM; AID 485346; O15151+Q00987; SaOS-2 split-luciferase Mdm2/MdmX complementation, luminescence;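 active = inhibition of at least 50% at 8 µM in the primary screen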
# 697 NFkB inh: lowers PMA/ionomycin-induced NF-kB signal in 697 B cells. 697 B-cell NF-kB luciferase reporter, 16 h. inhibition, % at 4 µM. 330,000 tested, 0.33% active. AID 435022; in the data active = inhibition above about 35%
# Gli-Sufu block: blocks Gli-Sufu signaling in a luciferase reporter. Sufu-KO-LIGHT fibroblasts, Gli luciferase reporter luminescence. inhibition, % at 5 µM. 340,000 tested, 0.74% active. AID 588413;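 active = inhibition above about 55%, limit read from the data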;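 note: 0% = DMSO-treated cells and 100% = wells with medium but no cells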
# Jurkat NFkB inh: inhibitors of the PMA/ionomycin-induced NF-kB reporter in Jurkat cells; PMA/ionomycin-induced NF-kB luciferase reporter, luminescence; 330,000 tested, 0.53% active; inhibition, % at 4 µM; in the data active = inhibition above about 50%
# CSC inhib: cancer stem cell inhibition. cancer stem cell-like cells viability, luminescence. inhibition, % at 7.5 µM. 300,000 tested, 1.1% active. AID 2717; in the data active = inhibition above about 75%; tested in HMLE shEcad cells
# Mdm2-MdmX conf: human Mdm2/MdmX binding inhibition, confirmed. luminescent assay. inhibition, % at 8 µM. AID 489028. 10,000 tested, 55% active. shares compounds with Mdm2-MdmX inh; in the data active = inhibition above about 40%
# Full FLuc ctr: full-length luciferase inhibition in Mdm2/MdmX counter-screen | shares compounds with Mdm2-MdmX inh | SaOS-2 full-length luciferase counterscreen, luminescence | inhibition, % at 8 µM | 6,200 tested, 77% active | AID 504607;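 active = mean inhibition at 8 µM reaching about 37%, which flags the compound as non-specific, limit read from the data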;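 note: p53-null SaOS-2 cells with luciferase driven by a doxycycline-inducible promoter; compound on cells about two nights before reading with doxycycline added after day one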
# Starred values were filed as active, the others as inactive; i = inactive; ? = inconclusive; . = no result shown.
SMILES,aSyn UTR inh,Mdm2-MdmX inh,697 NFkB inh,Gli-Sufu block,Jurkat NFkB inh,CSC inhib,Mdm2-MdmX conf,Full FLuc ctr
CN1CCN(c2ccc(NC(=O)c3ccc(Br)o3)cc2)CC1,-57.3,-46.5,-30.9,-58.5,-120.8,20.4,.,.
COc1ccc(-c2cc(C(F)(F)F)nc(SCC(=O)Nc3cc(C)on3)n2)cc1,-60.5,24.7,-16.5,0.6,43.5,-13.4,.,.
COc1ccc(OCCn2c(NC(=O)c3ccco3)nc3ccccc32)cc1,20.5,56.5*,-5.5,-11.3,3.0,16.2,10.8,.
Cc1ccsc1C(=O)Nc1ccc(OCc2ccccc2)cc1,-190.8,-16.0,-122.2,-119.0,-116.8,-10.8,.,.
O=[N+]([O-])c1cccnc1N1CCN(c2ccc(F)cc2)CC1,-3.2,-6.1,2.1,0.9,-4.3,8.5,.,.
COCCCNC(=O)/C=C1\Sc2ccccc2N(Cc2ccccc2F)C1=O,-93.6,87.5*,-21.7,-5.1,-5.4,25.3,52.8*,37.9*
O=C(c1cc2ccccc2cc1O)N1CCN(c2cccc(Cl)c2)CC1,-11.9,-1.9,0.7,-6.1,1.8,25.1,.,.
CCOc1ccc(C(=O)N/N=C/c2cc([N+](=O)[O-])cs2)cc1,22.6,-1.2,1.0,-24.6,10.9,21.3,.,.
CCOc1cc(CNc2ccc(Br)cc2)cc(Br)c1OCC(=O)NC(C)(C)C,8.5,55.7*,-4.0,7.5,14.5,?,24.2,.
CCN(c1ccccc1)S(=O)(=O)c1ccc(Oc2ccccc2C(C)=O)nc1,.,7.6,-3.8,1.4,-6.2,-10.4,.,.
CCOc1cc(C=C(C(=O)OC)C(=O)OC)ccc1OCc1ccc([N+](=O)[O-])cc1,.,96.4*,26.0,-42.0,1.6,-13.0,74.9*,44.0*
N=c1c(C(=O)NCc2ccc(F)cc2)cc2c(=O)n3ccccc3nc2n1CCCN1CCOCC1,.,53.4*,10.7,-3.0,46.1,-3.0,16.4,.
COc1cccc(-c2ccc3ncnc(NCc4ccc5c(c4)OCO5)c3c2)c1,.,74.2*,-37.9,-22.4,-76.6,.,75.8*,53.0*
CN(Cc1c(F)cccc1Cl)C(=O)c1ccc2ccccc2n1,3.1,19.4,16.6,-8.2,-17.4,-10.8,.,.
C=C1C(=O)O[C@@H]2[C@H]3O[C@]3(C)CC/C=C(\C)CC[C@@H]12,.,67.6*,12.1,-0.1,19.0,-8.5,53.7*,62.2*
CN(CCOc1ccccc1)C(=O)c1ccc(F)c(S(=O)(=O)N2CCOCC2)c1,4.9,2.8,6.0,4.8,12.1,36.2,.,.
CC1=C([N+](=O)[O-])C(c2ccccc2C(F)(F)F)NC(=O)N1C (stereo not drawn),-18.0,3.8,3.0,-3.4,15.5,-13.0,.,.
Cc1[nH]c2ccccc2c1-c1csc(NC(=O)CSCCO)n1,-42.8,9.2,-5.7,-9.9,-1.8,.,.,.
Cc1cc(C)c2ccc(/C=N/O)nc2c1O,24.9,41.6,6.3,1.5,-2.0,20.7,.,.
S=C(NCC1CC1)N/N=C/c1ccccc1Cl,-19.5,-12.5,17.7,-3.4,8.9,3.3,.,.
CCC(=O)Nc1cccc(C(=O)/C=C/c2cc(Br)ccc2OC)c1,-125.2,97.1*,-47.2,-21.3,28.7,0.5,80.0*,58.9*
Cc1cc(C)n(CCC(=O)N/N=C/c2c(O)ccc3ccccc23)n1,73.3*,72.9*,-0.3,-4.3,27.5,16.0,78.2*,51.9*
N#CCC(=O)Nc1ccc(C(=O)OC(C(=O)Nc2cc(C(F)(F)F)ccc2Cl)c2ccccc2)cc1 (stereo not drawn),11.8,52.1*,7.2,-19.0,11.0,14.1,38.9,70.5*
CCN(c1ccccc1)S(=O)(=O)c1ccc(Oc2ccc(-n3ccnc3)cc2)nc1,103.1*,58.9*,-1.4,-17.4,16.7,-6.2,57.6*,63.2*
COc1cccc(-c2nnc3n2N=C(C(C)(C)C)CS3)c1,34.9,85.0*,4.8,-9.9,49.0,-16.8,99.0*,51.2*
Cc1cccc(NC(=O)C(NS(=O)(=O)c2ccc3c(c2)CCC(=O)N3)c2ccccc2)n1 (stereo not drawn),-16.0,9.8,24.1,4.6,10.0,-2.8,.,.
